Results: PubChem BioAssay AID602340 (Broad Institute, 2012)
Values joined by “and” are separate entries in the source; they are usually repeats but may differ in a detail not shown here. Equal values may be shown once. About 2,600 (0.79%) of roughly 330,000 compounds were called active.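 Rule for the calls: active = mean ATP rescue above about 67%, or every replicate alone reaching that limit (limit read from the data, passing the limit was not always enough); inconclusive = no clear call, values can overlap the other calls; inactive = mean under the limit and some replicate under it.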 Only a selection was taken, and actives are over-represented in it overall. Where a structure was tested more than once in an assay, its records may differ in their call.

test: protection of differentiated C2C12 cells from simvastatin – single point, plate reader, primary screen (AID 602340); settings: C2C12 myotubes + simvastatin, ATP luminescence, 48 h; at 7.49 µM; stronger effect = higher value; scaled: DMSO 0, geranylgeraniol control 100;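 note: myotubes were challenged with 10 µM simvastatin during compound exposure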

SMILES	rescue of ATP level
COCC(=O)N(C[C@H]1N[C@H](CO)[C@H]1c1ccc(C2=CCCCC2)cc1)C(C)C	-22.7% (inactive)
C[C@@H]1CN([C@H](C)CO)C(=O)c2cc(NC(=O)Cc3cn(C)c4ccccc34)ccc2O[C@@H]1CN(C)S(=O)(=O)c1cccs1	34.2% (inactive)
O=C(C[C@H]1CC[C@@H](NC(=O)Nc2cc(F)ccc2F)[C@@H](CO)O1)NCc1ccncn1	-2.36% (inactive)
C[C@@H]1CN([C@H](C)CO)C(=O)c2cc(-c3ccc(C(=O)N(C)C)cc3)cnc2O[C@H]1CN(C)C(=O)C1CC1	5.72% (inactive)
COCCOCCn1cnc2ccccc21	14.6% (inactive)
Cc1ccc(S(=O)(=O)NCCC(=O)Nc2ccc(C)c(Cl)c2)cc1C	1.52% (inactive)
C[C@@H]1CN([C@H](C)CO)C(=O)c2cccc(NS(=O)(=O)c3ccc(Cl)cc3)c2O[C@H]1CN(C)C(=O)NC1CCCCC1	36.6% (inactive)
CC(C)NC(=O)N(C)C[C@H]1Oc2ccc(N(C)C)cc2C(=O)N([C@@H](C)CO)C[C@H]1C	70.4% (active)
C[C@H](CO)N1C[C@H](C)[C@@H](CN(C)C(=O)Nc2ccccc2)Oc2ccc(N(C)C)cc2C1=O	4.49% (inactive)
C[C@@H]1CN([C@H](C)CO)C(=O)c2ccccc2-c2ccccc2CO[C@@H]1CN(C)S(=O)(=O)CC(F)(F)F	-2.03% (inactive)
COC(=O)C1=C(C)N(C)C(C)=C(C(=O)OC)C1c1cccc(Br)c1	89.2% (active)
COc1cccc(C(=O)Nc2ccc3c(c2)OC[C@H](C)N(C(C)=O)C[C@@H](C)[C@@H](OC)CN(C)C3=O)c1	5.61% (inactive)
COC(=O)c1cnn2c(C(F)(F)F)cc(-c3ccco3)nc12	0.418% (inactive)
Cc1ccc2nc(SCC(=O)NC3CCCC3)[nH]c2c1	-36.1% (inactive)
NC(N)=Nc1nc(-c2ccccc2)c2cc(Cl)ccc2n1	-791% (inactive)
C[C@H](O)C#Cc1cnc2c(c1)C(=O)N([C@@H](C)CO)C[C@H](C)[C@@H](CN(C)C(=O)c1ccncc1)O2	8.21% (inactive)
CC(=O)CCS(=O)(=O)c1ccc(C)c(C)c1	101% (active)
COCCn1c(CN2CCC(Cc3ccccc3)CC2)nc2c1c(=O)n(C)c(=O)n2C	70.9% (active)
Cc1cccc(C)c1N1CCN(S(=O)(=O)N2CCCCC2)CC1	-15% (inactive)
C[C@@H]1CCCCO[C@H](CN(C)S(=O)(=O)c2cn(C)cn2)[C@H](C)CN([C@@H](C)CO)C(=O)c2cc(NC(=O)Nc3ccc(C(F)(F)F)cc3)ccc2O1	0.993% (inactive)
COc1ccc(NC(=O)N(C)C[C@H]2Oc3ncc(C#C[C@@H](C)O)cc3C(=O)N([C@H](C)CO)C[C@H]2C)cc1	12.8% (inactive) and -6.34% (inactive) and 21.2% (inactive)

SMILES	rescue of ATP level
Cc1ccc(SCC(=O)NNC(=O)c2ccc(S(C)(=O)=O)cc2)cc1	90% (active)
CCOc1ccc(NC(=O)CN(C)C(=O)Cc2sc(C)nc2-c2ccc(F)cc2)cc1OCC	8.47% (inactive)
O=C(Nc1ccc(Cl)cc1)c1cc2nc(C3CC3)cc(C(F)(F)F)n2n1	98.2% (active)
COc1ccc(NC(=O)c2cc(-c3cc(OC)c(OC)c(OC)c3)nc3ccccc23)c(OC)c1	-9.57% (inactive)
C[C@@H]1CN([C@H](C)CO)C(=O)c2cc(C#Cc3ccncc3)cnc2O[C@H]1CN(C)Cc1ccncc1	-5.15% (inactive)
Cc1noc(C)c1NC(=O)N[C@H]1CC[C@H](CC(=O)N2CCCCC2)O[C@@H]1CO	0.234% (inactive)
C[C@H]1CN([C@@H](C)CO)C(=O)c2cccc(NC(=O)Nc3ccc(C(F)(F)F)cc3)c2O[C@@H]1CN(C)Cc1ccccc1	-12.1% (inactive)
COc1ccc(S(=O)(=O)Nc2ccc3c(c2)C(=O)N([C@@H](C)CO)C[C@H](C)[C@H](CN(C)Cc2ccc4c(c2)OCO4)OCCCC[C@H](C)O3)cc1	-65.3% (inactive)
Cc1c(C(C)(C)O)[nH]c2ccc(C#N)cc12	81.3% (active)
CC(=O)NC[C@H]1[C@H](c2ccccc2)[C@@H](CO)N1C(=O)Cc1cccnc1	7.36% (inactive)
CCC(=O)N(C)C[C@H]1[C@H](c2ccc(C3=CCCCC3)cc2)[C@@H](CO)N1C(C)=O	16.5% (inactive)
O=C(O)C1CC=C(Cl)CC1C(=O)NCc1ccccc1 (configuration not stated)	-8.07% (inactive)
CCOc1ccc(C(=O)Nc2ccc(S(=O)(=O)Nc3cc(C)on3)cc2)cc1	10.8% (inactive)
C/C=C/c1ccc2c(c1)O[C@@H](CN(C)C(=O)c1ccncc1)[C@@H](C)CN([C@H](C)CO)S2(=O)=O	-3.45% (inactive)
COc1ccc(-c2cc(C(=O)Nc3ccccc3O)c3ccccc3n2)cc1	14.3% (inactive)
CCCNC(=O)C[C@H]1CC[C@@H]2[C@H](COC[C@H](O)CN2CC2CCCCC2)O1	-0.493% (inactive)
O=C(NCc1nnnn1-c1ccc(Cl)cc1)c1ccc([N+](=O)[O-])o1	89% (active)
COc1ccc(-n2nnnc2CNC(=O)c2ccc3ccccc3c2)cc1	-15.7% (inactive)
Cc1c(C(=O)N2CCN(c3ccc(F)cc3)CC2)oc2c1C(=O)CCC2	87.3% (active)
CCC(=O)N[C@H]1CC[C@H](CCn2cc(-c3cccc(OC)c3)nn2)O[C@H]1CO	-2.48% (inactive)
C[C@@H]1CN([C@@H](C)CO)C(=O)c2cccc(NS(=O)(=O)c3ccc(F)cc3)c2O[C@H]1CN(C)C(=O)NC1CCCCC1	88.2% (active) and -10.4% (inactive)
